target: Torsin-1A (Homo sapiens) (UniProt O14656); assay: torsin A mutant lysate binding on microarrays – cell lysate, small-molecule microarray, COS7 lysate, 635/667 nm fluorescence, primary screen (AID 1150); conditions: COS7 hTOR1A mutant lysate, 635 nm fluorescence, higher = more signal;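 also: score pools 667 nm emission and signal to noise measuring lysate protein binding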
Sequence (O14656 whole entry, looked up): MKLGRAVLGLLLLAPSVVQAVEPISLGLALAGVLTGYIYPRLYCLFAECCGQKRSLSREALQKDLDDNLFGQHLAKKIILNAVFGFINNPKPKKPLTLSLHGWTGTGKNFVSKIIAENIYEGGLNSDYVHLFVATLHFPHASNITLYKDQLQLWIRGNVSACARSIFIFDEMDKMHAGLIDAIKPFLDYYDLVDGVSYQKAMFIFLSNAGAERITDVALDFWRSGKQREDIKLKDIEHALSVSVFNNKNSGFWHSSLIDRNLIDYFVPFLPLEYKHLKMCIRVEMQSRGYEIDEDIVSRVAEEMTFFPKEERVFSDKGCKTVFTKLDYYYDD

SMILES	composite z-score
COCC(=C=CC[C@@H](O)c1ccc(CO)o1)CCO	-0.114
CC(C)N1C(=O)c2ccccc2[C@@H](C(=O)NCCCN(C)C)[C@@H]1c1ccc(CO)cc1	-0.0729
C=C[C@@H](COC(C)=O)N(Cc1ccc([N+](=O)[O-])cc1)S(=O)(=O)c1ccc(Br)cc1	0.0176
CC(C)C(=C=CC[C@@H](O)c1ccccc1OCCO)C[C@@H](O)c1ccccn1	-0.303
C=CCNC(=O)[C@@H]1[C@H]2C(=O)O[C@H](c3ccccc3)[C@H](c3ccccc3)N2[C@H](c2ccc(O)cc2)[C@@]12C(=O)N(C(=O)OCCOC)c1ccccc12	0.76
CC(C)(C)OC(=O)CC[C@@]1(C(=O)NCCN2CCOCC2)N=C(c2ccc(OCCCO)cc2)O[C@@H]1c1ccccc1	-0.522
N#Cc1ccc(NN2C(C(O)C3CCCCC3)C=CC3C(=O)N(c4ccccc4)C(=O)C32)cc1 (stereo unspecified)	0.361
C=CCN1C(=O)[C@]2(O[C@H](CCO)[C@@H]([Si](C)(C)c3ccc(OC)cc3)[C@@H]2C)c2cc(NC(=O)[C@H](C)O)ccc21	0.499
O=C1O[C@H](c2ccccc2)[C@H](c2ccccc2)N2[C@H]1[C@@H](C(=O)N1CCN(c3ncccn3)CC1)[C@]1(C(=O)Nc3ccccc31)[C@H]2c1ccc(OCCO)cc1	0.36
O=C1OCCC/C=C\[C@H]2OC34C=CCN(Cn5nnc6ccccc65)C(=O)[C@H]3N(CCCCCO)C(=O)[C@@H]4C12 (stereo partly specified)	-0.736
COc1cc2c(cc1OC)CN(C(=O)[C@@H]1[C@H]3C(=O)O[C@H](c4ccccc4)[C@H](c4ccccc4)N3[C@H](c3ccccc3OCCO)[C@@]13C(=O)Nc1ccc(C#CCNC(N)=O)cc13)CC2	0.812

Reference: PubChem BioAssay
